Compound activity: PubChem, National Center for Advancing Translational Sciences (NCATS)
SARS PLP yeast: qHTS of Yeast-based Assay for SARS-CoV PLP; S. cerevisiae expressing SARS-CoV PLpro, growth rescue; Potency, µM (doses to about 32.9 µM), without a hit: at the top dose activity, positive = growth rescue, most hits filed as activators; 0.19% of 330,000 active; calls by dose curve; further: 0% is about no effect; nearly all actives have a fitted effect of over 55% in size
Pf growth 48h: Primary qHTS for delayed death inhibitors of the malarial parasite plastid, 48 hour incubation. P. falciparum luciferase growth in erythrocytes, 48 h. Potency, µM (titrated, usually from 28.7 µM), inactives show at the top dose activity change, negative = inhibition, hits mostly inhibitors. 5.9% of 310,000 active; further: on the % scale 0 is the no-effect control and ±100 the full control effect
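A one-generation exposure of luciferase-tagged malaria parasites in RPMI 1640/Albumax erythrocyte culture, 37 C and 5% CO2. Inhibition is inferred from decreased luminescence after adding detection reagent.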
AmpC no deterg: qHTS Inhibitors of AmpC Beta-Lactamase (assay without detergent); P00811; AID 485341, 2010; 0.52% of 330,000 active; Potency, µM (titrated, usually from 57.1 µM), for inactives: at the top dose activity change, negative = inhibition, usual class: inhibitors; AmpC nitrocefin hydrolysis, absorbance 480 nm, 0.0001% Triton;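 further: plate controls were no compound for no effect and no enzyme for full effect; nearly all actives have a fitted effect of over 20% in size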
Target sequence (P00811 whole entry, looked up): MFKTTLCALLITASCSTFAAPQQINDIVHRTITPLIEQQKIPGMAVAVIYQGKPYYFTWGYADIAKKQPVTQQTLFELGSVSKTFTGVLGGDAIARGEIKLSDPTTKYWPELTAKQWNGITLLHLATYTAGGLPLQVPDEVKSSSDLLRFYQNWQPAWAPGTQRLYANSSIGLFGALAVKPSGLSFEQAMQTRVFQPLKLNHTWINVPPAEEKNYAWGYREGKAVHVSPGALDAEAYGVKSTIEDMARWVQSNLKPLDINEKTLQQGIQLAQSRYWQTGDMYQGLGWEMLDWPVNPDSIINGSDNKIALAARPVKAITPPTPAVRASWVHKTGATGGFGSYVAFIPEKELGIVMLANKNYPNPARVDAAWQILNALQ
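AmpC (5.3 nM in the dispensed reagent) in 20 mM phosphate pH 7.0 with 0.01% (detergent screen) or 0.0001% Triton X-100 was preincubated with compounds for 15 min at room temperature. Nitrocefin was then added from an 800 uM solution, and hydrolysis was followed at 480 nm.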
Pf growth 96h: Primary qHTS for delayed death inhibitors of the malarial parasite plastid, 96 hour incubation | P. falciparum luciferase reporter growth, 96 h | Potency, µM (titrated, usually from 28.7 µM), for inactives: at the highest dose activity change, negative = inhibition, hits mostly inhibitors | 6.9% of 320,000 active | AID 504834, 2011; further: on the % scale 0 is the no-effect control and ±100 the full control effect
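Parasite growth measured via integrated firefly luciferase reporter in P. falciparum. Infected erythrocytes at 2% hematocrit, 0.05% parasitemia final were treated 96 hours at 37 C under 5% CO2, and luminescence was read.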
AmpC detergent: qHTS Inhibitors of AmpC Beta-Lactamase (assay with detergent); P00811; 0.041% of 370,000 active; AmpC hydrolysis of nitrocefin, absorbance 480 nm, 0.01% Triton; AID 485294, 2010; Potency, µM (doses to about 114 µM), for the others: top-dose activity change, negative = inhibition, most hits filed as inhibitors;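 further: 0% = no-compound wells and -100% = no-enzyme wells; nearly all actives have a fitted effect of over 25% in size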
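20 mM phosphate pH 7.0 + 0.01% (detergent screen) or 0.0001% Triton X-100; 5.3 nM AmpC reagent; cpd preinc 15 min RT; nitrocefin (800 uM stock) to start; A480 q20 s × 4 min; Activity was normalised to no-enzyme and no-compound control wells.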
Sm TGR block: qHTS Assay for the Inhibitors of Schistosoma Mansoni Peroxiredoxins; Potency, µM (titrated, usually from 114 µM), inactives show at the top dose activity change, negative = inhibition, most hits filed as inhibitors; Schistosoma mansoni thioredoxin glutathione reductase (TGR), Q962Y6; 3% of 360,000 active; AID 485364, 2010; purified TGR, DTNB reduction, TNB absorbance 405 nm; further: on the % scale 0 is the no-effect control and ±100 the full control effect; nearly all actives have a fitted effect of over 60% in size
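Kinetic colorimetric format: TGR-catalysed, NADPH-driven DTNB reduction monitored via TNB absorbance. Enzyme dispensed at 20 nM; compound exposure 15 min at room temperature before reaction start.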
The depositor's hits bear a star; ? = inconclusive; · = no result shown; [ ] = dose if it differs, or a comment. This is a sample that favours compounds with a hit; in the whole collection about 12% have one here. Unless noted, the call rests on the fitted dose curve; in most records, active means well fitted curve in the direction sought with a large enough effect; inconclusive means small, poorly fitted or top-dose-only effect, or another doubt; inactive means no such curve, though single readings can be large; an effect the other way counts as inactive or inconclusive. Potency means the concentration at half of the fitted maximal effect.

SMILES	SARS PLP yeast	Pf growth 48h	AmpC no deterg	Pf growth 96h	AmpC detergent	Sm TGR block
COc1ccc(C[C@H](N)C(=O)N[C@H]2[C@@H](O)[C@H](n3cnc4c(N(C)C)ncnc43)O[C@@H]2CO)cc1	·	0.1µM*	-11%	0.17µM*	-8%	-2%
O=[N+]([O-])c1cc(Cl)c2cccnc2c1O	-3%	-6%	-21%	-27%	1%	·
O=C(COc1c(Cl)cc(Cl)cc1Cl)c1ccc(Cl)cc1	15%	0%	-15%	12µM*	3%	1%
O=C(NCCc1ccccc1)C(=O)NCC1CCCN1S(=O)(=O)c1cccs1 (stereo not drawn)	-4%	?	-13%	?	?	-22%
Fc1ccccc1N1CCN(C(c2cccs2)c2nnnn2CCc2ccccc2)CC1 (stereo not drawn)	-1%	8.3µM*	-21%	?	?	2%
CCCc1cc(=O)[nH]c2nnc(SCC(=O)Nc3cccc(C)c3)n12	·	·	·	·	2%	-2%
COc1ccc(Cc2nnc(NC(=O)c3c(-c4ccccc4)noc3C)s2)cc1OC	-8%	?	31%	10µM*	-12%	-4%
COCCn1c(-c2ccc(C)cc2)nc2oc3cc(OC)ccc3c(=O)c2c1=O	0%	4.1µM*	37%	?	2%	-12%
Cc1ccc(-c2nsc(NC(=O)c3oc4cc(C)c(Cl)cc4c3C)n2)cc1	·	·	·	·	23%	4%
O=C1Nc2ccccc2C12NCCc1c2[nH]c2ccccc12 (stereo not drawn)	-4%	6.6µM*	-20%	·	2%	-21%
CCOC(=O)c1c(C)n(Cc2ccccc2)c2ccc(OCC(O)Cn3nc(C)cc3C)cc12 (stereo not drawn)	-9%	12µM*	133%	9%	3%	0%
CC(C)(O)CC[C@@H](O)[C@](C)(O)[C@H]1CC[C@@]2(O)C3=CC(=O)[C@@H]4C[C@@H](O)[C@@H](O)C[C@]4(C)[C@H]3CC[C@]12C	1%	·	-13%	24%	-9%	4%
Cc1ccc(Cl)c(OCC(=O)Nc2ccccc2N2CCCCC2)c1	·	15µM*	-32%	?	?	-7%
O=C(Cc1cc(=O)[nH]c(=O)[nH]1)N1CCN(CCO)CC1	9%	23%	-6%	30%	5%	32µM*
O=C1N=c2ccccc2=C1c1sc(=S)n(-c2ccc(O)cc2)c1O	-2%	-1%	-36%	?	7%	-2%
O=C(Nc1nc2c(s1)CCCC2)c1ccc(S(=O)(=O)N2CCCc3ccccc32)cc1	-11%	?	-32%	10µM*	-9%	2%
Cc1cc(NC(=O)CN(C)S(=O)(=O)c2ccc(-c3ccc(=O)[nH]n3)s2)ccc1Br	-4%	-1%	-44%	-1%	?	-1%
O=S(=O)(c1cccc(C(F)(F)F)c1)N1CCN(C(=S)NCc2ccco2)CC1	-4%	4.7µM*	-19%	2.3µM*	?	-5%
CCOc1cc(N(CC)CC)ccc1/C=C(/C#N)c1nc2ccccc2[nH]1	-5%	-19%	-56%	8.3µM*	0%	12%
CCc1ccc(-n2c(C)nnc2SCc2nc(-c3ccc(OC)cc3)no2)cc1	·	·	·	·	3%	3%
CC1=C(/C=C/C(C)=C\C=C\C(C)=C\C=C\C=C(C)\C=C\C=C(C)\C=C\C2=C(C)C[C@@H](O)CC2(C)C)C(C)(C)C[C@H](O)C1	·	15µM*	·	7.6µM*	·	·
C/C(=N\NC(=O)c1nnn(-c2nonc2N)c1CSc1ccccc1)c1ccc2c(c1)OCO2	1%	3%	-15%	6%	-7%	1%
O=C(CCC(=O)NC1CCCCC1)N/N=C/c1ccncc1	-4%	10%	-20%	-3%	-14%	0%
C=CCNS(=O)(=O)c1ccc(OCC(=O)OCC)cc1	-7%	2%	3%	2.3µM*	?	2%
CC(=O)N1CCc2cc(S(=O)(=O)NC(Cc3ccccc3)C(=O)NCc3ccccc3Cl)ccc21 (stereo not drawn)	·	·	·	·	2%	5%
SMILES	SARS PLP yeast	Pf growth 48h	AmpC no deterg	Pf growth 96h	AmpC detergent	Sm TGR block
CCCN(CC(=O)Nc1ccccc1C)C(=O)C1CCN(c2ncnc3sc(C)c(C)c23)CC1	-6%	?	168%	7.4µM*	-3%	5%
Cc1cc(C)n(CC(O)COc2cccc(OCC(O)Cn3nc(C)cc3C)c2)n1 (stereo not drawn)	?	-28%	88%	0%	?	1%
CCc1noc2nc(C)n(CC(=O)O)c(=O)c12	·	·	·	·	7%	-3%
CC1(C)CC(=O)C(C2C3=C(CC(C)(C)CC3=O)Oc3ccccc32)C(=O)C1 (stereo not drawn)	0%	-9%	-15%	1%	-2%	5µM*
O=C(COC(=O)CCC(=O)c1ccc(F)cc1)Nc1ccc(Cl)cn1	-3%	·	-29%	·	·	·
O=C(NCc1ccccc1F)c1ccc(CN2CC(=O)N3CCCCC3C2=O)cc1 (stereo not drawn)	·	·	·	·	16%	-2%
CCC(C)(C)n1nnnc1C(c1ccccc1OC)N1CCN(C(=O)c2ccco2)CC1 (stereo not drawn)	1%	1.9µM*	103%	14%	-4%	-34%
CCC(C)(C)n1nnnc1C(c1cc(OC)ccc1OC)N1CCN(Cc2ccccc2)CC1 (stereo not drawn)	-1%	?	137%	20%	0%	32µM*
CC(=O)c1ccc(OCc2cc(C(=O)NCCn3nc(C)cc3C)no2)cc1	-1%	?	44%	?	6%	-16%
O=C(Nc1c(Cl)cccc1Cl)c1cccc2c1C(=O)N(C1CCCCC1)C2	·	·	·	·	2%	3%
COc1ccccc1CCn1c(N)c(C#N)c2nc3ccccc3nc21	-9%	9.3µM*	49%	?	-1%	-9%
Cc1ccccc1N1CCN(C(=S)c2ccc(-c3cccc([N+](=O)[O-])c3)o2)CC1	0%	10µM*	-29%	?	4%	-7%
CCOc1ccc(C(=O)NNC(=O)c2cc(S(=O)(=O)N3CCOCC3)ccc2Cl)cc1	0%	?	-22%	6%	-9%	-19%
Cc1ccccc1N1CCN(C(=S)c2ccc(-c3ccc([N+](=O)[O-])cc3)o2)CC1	1%	0%	-35%	0%	-4%	-3%
O=C1[C@@H]2C(c3cccnc3)=NO[C@@H]2C(=O)N1c1ccc2ccccc2c1	-6%	15%	-23%	47%	-6%	3.5µM*
COc1ccc2nc(N/C(N)=N/C(=S)Nc3ccccc3)nc(C)c2c1	17%	?	-42%	3%	6%	27%
